Where “and” joins values, the source holds several entries; their conditions need not be identical. Equal values may be shown once. Where a structure was tested more than once in an assay, its records may differ in their call. Calls of active or inactive are those of the source. The calls were made as follows: active = hit-call score of the fitted dose curve at least 0.9, where 1 is the maximum; inactive = score below 0.9.

In this experiment the target is Aryl hydrocarbon receptor (Homo sapiens) (UniProt P35869). The experiment can be described thus: ATG_Ahr_CIS: Attagene CIS-FACTORIAL HepG2 Assay for human Aryl Hydrocarbon Receptor (Ahr) (AID 2282930). The note with it: HepG2 AhR cis-factorial reporter transcription; actives raise or lower the signal. The procedure: ATG_CIS is a cell-based, multiplexed-readout assay that uses HepG2, a human liver cell line, with measurements taken at 24 hours after chemical dosing in a 24-well plate.ATG_Ahr_CIS is one of 52 assay component(s) measured or calculated from the ATG_CIS assay. It is designed to make measurements of mRNA induction, a form of inducible reporter, as detected with fluorescence intensity signals by Reverse transcription polymerase chain reaction (RT-PCR) and Capillary electrophoresis technology.Data from the assay component ATG_Ahr_CIS was analyzed into 1 assay endpoint. This assay endpoint, ATG_Ahr_CIS, was analyzed with bidirectional fitting relative to DMSO as the negative control and baseline of activity. Using a type of inducible reporter, measures of mRNA for gain or loss-of-signal activity can be used to understand the reporter gene at the transcription factor-level as they relate to the gene AHR. Furthermore, this assay endpoint can be referred to as a primary readout, because this assay has produced multiple assay endpoints where this one serves a reporter gene function. To generalize the intended target to other relatable targets, this assay endpoint is annotated to the dna binding intended target family, where the subfamily is basic helix-loop-helix protein.
Aryl hydrocarbon receptor (Homo sapiens), sequence (P35869 whole entry, looked up): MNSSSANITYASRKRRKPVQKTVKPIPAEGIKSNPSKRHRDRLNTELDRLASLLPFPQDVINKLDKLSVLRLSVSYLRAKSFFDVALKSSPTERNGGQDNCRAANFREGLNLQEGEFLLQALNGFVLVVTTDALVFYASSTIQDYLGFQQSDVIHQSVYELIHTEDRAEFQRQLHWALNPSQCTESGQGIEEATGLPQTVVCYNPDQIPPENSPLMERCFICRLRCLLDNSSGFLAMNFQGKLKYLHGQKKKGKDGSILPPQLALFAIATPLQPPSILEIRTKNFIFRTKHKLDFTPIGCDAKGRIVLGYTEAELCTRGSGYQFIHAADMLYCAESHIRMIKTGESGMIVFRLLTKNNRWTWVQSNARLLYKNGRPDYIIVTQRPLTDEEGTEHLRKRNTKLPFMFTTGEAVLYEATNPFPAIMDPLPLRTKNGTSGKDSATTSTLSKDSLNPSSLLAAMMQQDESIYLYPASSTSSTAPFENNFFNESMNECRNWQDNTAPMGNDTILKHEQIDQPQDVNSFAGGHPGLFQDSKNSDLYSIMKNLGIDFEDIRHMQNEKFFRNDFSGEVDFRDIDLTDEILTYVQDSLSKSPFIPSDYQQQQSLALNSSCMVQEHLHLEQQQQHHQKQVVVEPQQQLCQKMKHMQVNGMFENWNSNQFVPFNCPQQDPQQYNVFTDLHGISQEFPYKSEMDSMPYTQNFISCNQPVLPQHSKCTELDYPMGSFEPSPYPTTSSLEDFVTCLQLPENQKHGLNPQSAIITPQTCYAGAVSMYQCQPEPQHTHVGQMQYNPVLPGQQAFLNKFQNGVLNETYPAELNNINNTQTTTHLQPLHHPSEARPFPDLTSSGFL
Human liver HepG2 cells are transiently transfected with multiple reporter transcription units (MRTUs) in 6-well plates using FuGene 6 reagent (Roche; 3 ml FuGene/1 mg DNA). The MRTU constructs are regulated by a cis-regulating element (promoter). […] A major difference between the CIS and TRANS system is that in CIS activities of endogenous TFs are measured, whereas the TRANS assay evaluates changes in activities of exogenous, chimeric NR-Gal4 proteins. […] At the end of 24 hour incubation, total RNA was isolated using TriZol reagent (Invitrogen). The isolated RNA is then reverse-transcribed using oligo(dT) primer and Mo-MLV reverse transcriptase (Invitrogen) with DNAse I (Ambion) treatment for 30 min. The one-tenth of the produced cDNA was amplified by PCR using Taq DNA polymerase (Invitrogen) and two reporter sequence-specific primers. The PCR products were fluorescently labeled by primer extension with 6-arboxyfluorescein (6-FAM) 5'-labeled reporter sequence-specific primer (2 min at 95 C, 20 s at 68 C and 10 min at 72 C) and these products were digested with 5U of HpaI (New England Biolabs) for 2h at 37 C. […] The raw capillary electrophoresis data was processed using Attagraph software (Attagene).
In the case of `COC(=O)c1ccccc1S(=O)(=O)NC(=O)N(C)c1nc(C)nc(OC)n1`, the result was inactive.

Regarding `CNC(=O)Oc1cccc(N=CN(C)C)c1`, the AC50 is 93.9 µM (active).

As to `N#CN`, the result was inactive.

Regarding `CNC(=O)/C=C(\C)OP(=O)(OC)OC`, the outcome was inactive.

Take `CCOCN(C(=O)CCl)c1c(C)cccc1CC`: the outcome was inactive.

Consider `CC(C)OC(=O)Nc1cccc(Cl)c1`, for which the outcome was inactive.

As to `Oc1ccc(Cl)cc1Cc1ccccc1`, the result was inactive.

On to `Cc1cc(C)nc(NC(=O)NS(=O)(=O)c2ccccc2C(=O)OC2COC2)n1`, for which the call was inactive.

Take `CCC(C)(C)C(=O)OC1=C(c2ccc(Cl)cc2Cl)C(=O)OC12CCCCC2`: the outcome was inactive.

For the compound `O=S(=O)(O)C(F)(F)C(F)(F)C(F)(F)C(F)(F)C(F)(F)C(F)(F)C(F)(F)C(F)(F)F`, the concentration at half-maximal activity (AC50) is 180 µM (active) and 40.3 µM (active); the result was inactive.

In the case of `CC(C)(C)C(O)C(Oc1ccc(Cl)cc1)n1cncn1` (stereo not given), the compound was called inactive.

`N#Cc1c(Cl)c(Cl)c(Cl)c(C#N)c1Cl`: the call was inactive.

Turning to `CNC(=O)Oc1ccccc1OC(C)C`, the compound was classed as inactive.

Take `CCS(=O)(=O)c1cccnc1S(=O)(=O)NC(=O)Nc1nc(OC)cc(OC)n1`: the call was inactive.

As for `CNC(=O)CSP(=S)(OC)OC`, the outcome was inactive.

In the case of `ClC1C(Cl)C(Cl)C(Cl)C(Cl)C1Cl` (stereo not given), the call was inactive.

In the case of `O=C(O)C(F)(F)C(F)(F)C(F)(F)C(F)(F)C(F)(F)C(F)(F)C(F)(F)F`, the compound was called inactive.

For the compound `C#CCN1C(=O)COc2cc(F)c(N3C(=O)C4=C(CCCC4)C3=O)cc21`, the compound was classed as inactive.

As to `COc1nn(CSP(=S)(OC)OC)c(=O)s1`, the result was inactive.

`CCCN(CCC)c1c([N+](=O)[O-])cc(C(F)(F)F)cc1[N+](=O)[O-]`: the outcome was inactive.

Regarding `[2H]C1([2H])[n+]2ccccc2-c2cccc[n+]2C1([2H])[2H]`, the result was inactive.

Turning to `CC(C)N(C(=O)COc1nnc(C(F)(F)F)s1)c1ccc(F)cc1`, the outcome was inactive.

For `Oc1cc(Cl)ccc1Oc1ccc(Cl)cc1Cl`, the compound was classed as inactive and the AC50 was 5.97 µM (active).

Turning to `O=[N+]([O-])c1c(Cl)c(Cl)c(Cl)c(Cl)c1Cl`, the compound was called inactive.

On to `O=S1OCC2C(CO1)C1(Cl)C(Cl)=C(Cl)C2(Cl)C1(Cl)Cl` (stereo not given), for which the compound was called inactive.

As to `CCC(C)Nc1c([N+](=O)[O-])cc(C(C)(C)C)cc1[N+](=O)[O-]` (stereo not given), the call was inactive.

`CC1(C)C(C=C(Cl)Cl)C1C(=O)OC(C#N)c1ccc(F)c(Oc2ccccc2)c1` (stereo not given): the compound was classed as inactive.

Take `COP(=S)(OC)Oc1ccc([N+](=O)[O-])cc1`: the result was inactive.

Regarding `CC1(c2ccc(Oc3ccccc3)cc2)OC(=O)N(Nc2ccccc2)C1=O` (stereo not given), the result was inactive.

In the case of `Clc1ccccc1-c1nnc(-c2ccccc2Cl)nn1`, the call was inactive.

Take `CC[C@H](C)[C@H]1O[C@]2(C=C[C@@H]1C)C[C@@H]1C[C@@H](C/C=C(\C)[C@@H](O[C@H]3C[C@H](OC)[C@@H](O[C@H]4C[C@H](OC)[C@@H](O)[C@H](C)O4)[C@H](C)O3)[C@@H](C)/C=C/C=C3\CO[C@@H]4[C@H](O)C(C)=C[C@@H](C(=O)O1)[C@]34O)O2` (tested in a mixture with another compound): the call was inactive.

Regarding `CCOC1Oc2ccc(OS(C)(=O)=O)cc2C1(C)C` (stereo not given), the call was inactive.

Take `O=C(Nc1ccccc1)Nc1cnns1`: the compound was classed as inactive.

In the case of `CC(C)(C)C(O)/C(=C\c1ccc(Cl)cc1Cl)n1cncn1` (stereo not given), the compound was classed as inactive.

With `COc1cc(OC)nc(NC(=O)NS(=O)(=O)c2cc(NC=O)ccc2C(=O)N(C)C)n1`, the outcome was inactive.

With `O=C(O)CCCOc1ccc(Cl)cc1Cl`, the result was inactive.

With `COP(=S)(OC)Oc1ccc(SC)c(C)c1`, the AC50 is 10.6 µM (active).

Regarding `COP(=O)(OC)OC=C(Cl)Cl`, the compound was called inactive.

Usually AC50 stands for the concentration at which the activity in the assay is half-maximal.

For the origin of these results see PubChem BioAssay (EPA / NIEHS).
